Experimental data published in the supplement of paper PMC13380429.

Test system: Vero E6 infected with SARS-CoV-2
Assay: inhibition of SARS-CoV-2 cytopathic effect; higher = more antiviral protection, active = above 15
Conditions: 48 h

Measured: inhibition of SARS-CoV-2 cytopathic effect

O=C(Nc1cc(-c2ccccc2)nn1-c1ccccc1F)c1ccc([N+](=O)[O-])cc1
inactive: 1 nM -0.89% | 8.33 nM 1.45% | 100 nM 1.23% | 833.33 nM -3.16% | 10000 nM 2.79%

CC(Cc1cccc(C(F)(F)F)c1)NCCOC(=O)c1ccccc1 (stereo not given) [benfluorex]
inactive: 1 nM 0.5% | 8.33 nM 0.35% | 100 nM -0.24% | 833.33 nM -1.03% | 10000 nM 0.26%

Cc1ncc(CN2CC=C(c3ccccc3)CC2)c(N)n1
inactive: 1 nM 0.67% | 8.33 nM 0.52% | 100 nM -0.09% | 833.33 nM 0.15% | 10000 nM 0.43%

Nc1ncn([C@H]2C[C@H](O)[C@@H](CO)O2)c(=O)n1 [decitabine]
inactive: 1 nM 3.33% | 8.33 nM 3.36% | 100 nM 4.5% | 833.33 nM -1.04% | 10000 nM -3.03%
